Experimental data: PubChem BioAssay (NCATS)
Inconclusive results are not listed. Unmarked numbers belong to inactive results. Activity calls are given as the source filed them. Calls come from the whole dose curve; as a rule, active = well fitted inhibition curve with a large enough effect; inconclusive = small, poorly fitted or top-dose-only effect; inactive = no such curve, though single readings can be large or run the other way.

Test system: Zika virus NS2B-NS3 protease (unlinked complex)
Experiment: Primary screen GU Rhodamine qHTS for Zika virus inhibitors: Unlinked NS2B-NS3 protease assay (AID 1347159); note: nearly all actives have a fitted effect of over 60% in size
Conditions: Recombinant ZIKV NS2B-NS3 protease, Rhodamine110 substrate fluorescence; series mostly up to 107 µM; activity change, negative = inhibition: at the top concentration
Outline: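 Noncovalent NS2B hydrophilic domain–NS3 protease domain complex (25 nM) preincubated 15 min at room temperature with compounds (up to 114 microM) in 10 mM Tris-HCl pH 8.0, 0.01% Tween 20; 1.5 microM Rhodamine110 substrate added, fluorescence change over 15 min fitted to Hill equation.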
% is set by controls: 0 for no effect and ±100 for the full control effect; potency is the fitted concentration of half-maximal effect.

Structure (SMILES)	activity change, negative = inhibition	Potency
C/C(=C/CO)CC[C@@H]1[C@@]2(C)CCC[C@](C)(C(=O)O)C2CC[C@@]1(C)O (stereo partly drawn)	29.4%	–
CC(=O)OC[C@]12[C@H](OC(C)=O)C(=O)[C@@H]3[C@@H](OC(C)=O)[C@@]14O[C@@]3(C)COC(=O)c1cccnc1[C@@H](C)[C@H](C)C(=O)O[C@@H]([C@H](OC(C)=O)[C@@H]2OC(C)=O)[C@]4(C)O	12.3% [at 32.5 µM]	–
Cc1nc2c(-c3cnc(N)nc3)nc(N3CCOCC3)nc2n1C(C)C	1.12%	–
C=C1C(OC(C)=O)C(=O)C2C(C)(C)C(OC(C)=O)CCC2(C)C1CC(OC(C)=O)/C(C)=C/COC(C)=O (stereo not drawn)	9.31% [at 57.1 µM]	–
COc1cc(C2Oc3c(O)cc(CCCO)cc3C2CO)ccc1O[C@H]1O[C@H](C)[C@@H](O)[C@H](O)[C@@H]1O (stereo partly drawn)	22.2% [at 57.1 µM]	–
CC(=O)OC[C@@]12[C@@H](OC(C)=O)C[C@@H](C)[C@](C)([C@@H]3C[C@H]4C=CO[C@H]4O3)[C@H]1CCC[C@]21CO1	8.03% [at 57.1 µM]	–
CNC(=O)COC(=O)NCCC1CCN(c2cccc(C)n2)CC1	8.85%	–
CC(C)[C@@H](C)/C=C/[C@@H](C)[C@H]1CC[C@H]2C3=CC=C4C[C@@H](O)CC[C@]4(C)[C@H]3CC[C@]12C	29.7% [at 57.1 µM]	–
CC/C=C/CC1=C(CCCCCCCC(=O)O)CCC1=O	-19.5%	–
O=S(=O)(Nc1ccc(C(O)(C(F)(F)F)C(F)(F)F)cc1)c1cccs1	-12.8%	–
C=C1CC2C3(C)C(OC(C)=O)CC(=O)OC(C)(C)C3C(O)C(OC(C)=O)C2(C)C2C(=O)OC(C)C(=O)C12C (stereo not drawn)	22.7% [at 57.1 µM]	–
COC1=CC(=O)C[C@@H](C)[C@]12Oc1cc(OC)cc(OC)c1C2=O	-0.55%	–
C/C=C/C=C/C=C/C(=O)O[C@@H]1[C@@H](OC)C2=C(C(=O)N(C(C)C(=O)O)C2)[C@@]2(C)CCCC(C)(C)[C@H]12 (stereo partly drawn)	–	7.94 µM (active)
C/C(=C/CCC(CO)C1CCC2(C)C3CCC4C(C)(C)C(OC5OC(CO)C(O)C(O)C5O)CC(O)C45CC35CCC12C)COC1OC(CO)C(O)C(O)C1O (stereo not drawn)	14.5% [at 32.5 µM]	–
COC1CC(OC2CCC3(C)C(=CCC4C3CCC3(C)C(C(C)O)CCC43O)C2)OC(C)C1OC1OC(C)C(OC2OC(COC3OC(COC4OC(CO)C(O)C(O)C4O)C(O)C(O)C3O)C(O)C(O)C2O)C(OC)C1O (stereo not drawn)	0.333% [at 32.5 µM]	–
CC(C)CC1(C(=O)OCc2ccc(O[C@@H]3O[C@H](CO)[C@@H](O)[C@H](O)[C@H]3O)cc2)CC(=O)OC(C(=O)O)CC(=O)OCC2OC(O1)C(OC(=O)/C=C/c1ccc(O)cc1)C(O)C2O (stereo partly drawn)	-3.93% [at 32.5 µM]	–
CCC(CCO[C@@H]1O[C@H](CO[C@H]2OC[C@](O)(CO)[C@H]2O)[C@@H](O)[C@H](O)[C@H]1O)C(C)(C)O (stereo partly drawn)	13.2% [at 57.1 µM]	–
C=CC1C(O[C@@H]2O[C@H](CO)[C@@H](O)[C@H](O)[C@H]2O)OC=C(C(=O)OC)C1Cc1nccc2c1[nH]c1ccccc12 (stereo partly drawn)	86.1% [at 57.1 µM]	–
CCC[C@@H]1C[C@@H](C(=O)N[C@H](C(C)Cl)[C@H]2O[C@H](SC)[C@H](O)[C@@H](O)[C@H]2O)N(C)C1 (stereo partly drawn)	27.7%	–
COc1cc2c(cc1O)C1(OC)Cc3ccc4c(c3C1N(C)CC2)OCO4 (stereo not drawn)	1.51%	–
CCN[C@@H]1C[C@H](N)[C@@H](O[C@H]2OC(CN)=CC[C@H]2N)[C@H](O)[C@H]1O[C@H]1OC[C@](C)(O)[C@H](NC)[C@H]1O	–	inactive
CC1CCC2C(C)(C)CC(C)(CO)C2(O)C1C(=O)O (stereo not drawn)	23%	–
C[C@@H]1C[C@H]2[C@@H]3CCC4=CC(=O)C=C[C@]4(C)[C@@]3(F)[C@@H](O)C[C@]2(C)[C@@]1(O)C(=O)COP(=O)(O)O	-18.2%	–
N#Cc1ccnc(N2C(=O)CC[C@H]2C(=O)N(c2cncc(F)c2)[C@H](C(=O)NC2CC(F)(F)C2)c2ccccc2Cl)c1	0%	–
C[C@@]12C[C@]3(O)O[C@H](O1)[C@]1(COC(=O)c4ccccc4)[C@H]3C[C@@]12O[C@@H]1O[C@H](COC(=O)c2ccccc2)[C@@H](O)[C@H](O)[C@H]1O	5.53% [at 57.1 µM]	–

Test system: Zika virus NS2B-NS3 protease (linked construct)
Experiment: Primary screen NINDS Rhodamine qHTS for Zika virus inhibitors (AID 1347160); note: nearly all actives have a fitted effect of over 55% in size
Conditions: purified NS2B-NS3 protease, Rhodamine110 substrate fluorescence; series mostly up to 57.1 µM; activity change, negative = inhibition: at the top concentration
Outline: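 Purified linked NS2B-NS3 protease (NS2B hydrophilic domain joined to NS3 protease by flexible linker), 25 nM in 10 mM Tris-HCl pH 8.0, 0.01% Tween 20. Compounds titrated, 15 min preincubation at room temperature; 1.5 microM Rhodamine110 substrate, FITC fluorescence change over 15 min.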

Structure (SMILES)	activity change, negative = inhibition	outcome	Potency
COC(=O)C1=CO[C@@H](O[C@@H]2O[C@H](CO)[C@@H](O)[C@H](O)[C@H]2O)[C@@H]2[C@@H](C(=O)OC)[C@@H](O)C(O)[C@H]12 (stereo partly drawn)	43.1% [at 33.1 µM]	–	–
COC1CC(=O)CCC(C)OC(=O)CC1O (stereo not drawn)	29.1%	–	–
C1CCN2CC3C[C@@H](CN4CCCC[C@@H]34)[C@H]2C1	21.9%	–	–
CC1(CCC(=O)O)C(=O)C=CC23CC4CC(OC4(C)C2O)C13 (stereo not drawn)	27% [at 33.1 µM]	–	–
CC(C)(C)NCc1cc(Nc2ccnc3cc(Cl)ccc23)c2c(c1O)CCCC2	–	inactive [at 0.684 µM]	–
CC1CC(O)CC(C)(C)C1(O)CCO (stereo not drawn)	7.33% [at 112 µM]	–	–
CO[C@@H]1COCC[C@@H]1N[C@@H]1CC[C@@](C(=O)N2CCc3ncc(C(F)(F)F)cc3C2)(C(C)C)C1	2% [at 15.1 µM]	–	–
CC[C@H](/C=C/[C@@H](C)[C@H]1CC[C@H]2[C@@H]3CC=C4C[C@@H](O)CC[C@]4(C)[C@H]3CC[C@]12C)C(C)C	7.22% [at 4.91 µM]	–	–
CC(C)C(=O)O[C@@H]1[C@@H](O)[C@@H](O[C@H]2O[C@H](CO)[C@@H](O)[C@H](O)[C@H]2O)O[C@H](CO)[C@H]1O	-8.92% [at 33.1 µM]	–	–
O=C(O)C[C@@H](NC(=O)c1cc(-c2ccc(-c3ccncc3)cc2)cs1)c1ccccc1	–	–	20 µM (active)
Cc1nnc(C(C)C)n1C1CC2CCC(C1)N2CC[C@H](NC(=O)C1CCC(F)(F)CC1)c1ccccc1 (stereo partly drawn)	38.9%	–	–
COC(=O)c1cc(CN2CCN(C(=N)N)CC2)cc(C(=O)N2CCN(C(=O)c3ccc(C(=N)N)cc3)CC2)c1	67.3%	–	–
CC1=C2[C@@H]([C@H](C)CC[C@H]2/C=C(\C)C(=O)O)[C@H](O)C1	–	inactive	–
C/C(=C/CO)CC[C@@H]1[C@@]2(C)CCC[C@](C)(C(=O)O)C2CC[C@@]1(C)O (stereo partly drawn)	-22.3% [at 33.1 µM]	–	–
CC(=O)OC[C@]12[C@H](OC(C)=O)C(=O)[C@@H]3[C@@H](OC(C)=O)[C@@]14O[C@@]3(C)COC(=O)c1cccnc1[C@@H](C)[C@H](C)C(=O)O[C@@H]([C@H](OC(C)=O)[C@@H]2OC(C)=O)[C@]4(C)O	-23.9% [at 15.1 µM]	–	–
Cc1nc2c(-c3cnc(N)nc3)nc(N3CCOCC3)nc2n1C(C)C	17.2%	–	–
C=C1C(OC(C)=O)C(=O)C2C(C)(C)C(OC(C)=O)CCC2(C)C1CC(OC(C)=O)/C(C)=C/COC(C)=O (stereo not drawn)	21.3% [at 33.1 µM]	–	–
COc1cc(C2Oc3c(O)cc(CCCO)cc3C2CO)ccc1O[C@H]1O[C@H](C)[C@@H](O)[C@H](O)[C@@H]1O (stereo partly drawn)	-7.4% [at 33.1 µM]	–	–
CC(=O)OC[C@@]12[C@@H](OC(C)=O)C[C@@H](C)[C@](C)([C@@H]3C[C@H]4C=CO[C@H]4O3)[C@H]1CCC[C@]21CO1	-0.48% [at 33.1 µM]	–	–

Structure (SMILES)	activity change, negative = inhibition	outcome	Potency
CNC(=O)COC(=O)NCCC1CCN(c2cccc(C)n2)CC1	–	inactive	–
CC(C)[C@@H](C)/C=C/[C@@H](C)[C@H]1CC[C@H]2C3=CC=C4C[C@@H](O)CC[C@]4(C)[C@H]3CC[C@]12C	23% [at 33.1 µM]	–	–
CC/C=C/CC1=C(CCCCCCCC(=O)O)CCC1=O	8.32%	–	–
O=S(=O)(Nc1ccc(C(O)(C(F)(F)F)C(F)(F)F)cc1)c1cccs1	-3.03%	–	–
C=C1CC2C3(C)C(OC(C)=O)CC(=O)OC(C)(C)C3C(O)C(OC(C)=O)C2(C)C2C(=O)OC(C)C(=O)C12C (stereo not drawn)	–	inactive [at 33.1 µM]	–
COC1=CC(=O)C[C@@H](C)[C@]12Oc1cc(OC)cc(OC)c1C2=O	4% [at 33.1 µM]	–	–
C/C=C/C=C/C=C/C(=O)O[C@@H]1[C@@H](OC)C2=C(C(=O)N(C(C)C(=O)O)C2)[C@@]2(C)CCCC(C)(C)[C@H]12 (stereo partly drawn)	–	–	11.2 µM (active)
C/C(=C/CCC(CO)C1CCC2(C)C3CCC4C(C)(C)C(OC5OC(CO)C(O)C(O)C5O)CC(O)C45CC35CCC12C)COC1OC(CO)C(O)C(O)C1O (stereo not drawn)	30.6% [at 15.1 µM]	–	–
COC1CC(OC2CCC3(C)C(=CCC4C3CCC3(C)C(C(C)O)CCC43O)C2)OC(C)C1OC1OC(C)C(OC2OC(COC3OC(COC4OC(CO)C(O)C(O)C4O)C(O)C(O)C3O)C(O)C(O)C2O)C(OC)C1O (stereo not drawn)	11.3% [at 15.1 µM]	–	–
CC(C)CC1(C(=O)OCc2ccc(O[C@@H]3O[C@H](CO)[C@@H](O)[C@H](O)[C@H]3O)cc2)CC(=O)OC(C(=O)O)CC(=O)OCC2OC(O1)C(OC(=O)/C=C/c1ccc(O)cc1)C(O)C2O (stereo partly drawn)	10.6% [at 15.1 µM]	–	–
CCC(CCO[C@@H]1O[C@H](CO[C@H]2OC[C@](O)(CO)[C@H]2O)[C@@H](O)[C@H](O)[C@H]1O)C(C)(C)O (stereo partly drawn)	15.3% [at 33.1 µM]	–	–
C=CC1C(O[C@@H]2O[C@H](CO)[C@@H](O)[C@H](O)[C@H]2O)OC=C(C(=O)OC)C1Cc1nccc2c1[nH]c1ccccc12 (stereo partly drawn)	18.9% [at 33.1 µM]	–	–
CCC[C@@H]1C[C@@H](C(=O)N[C@H](C(C)Cl)[C@H]2O[C@H](SC)[C@H](O)[C@@H](O)[C@H]2O)N(C)C1 (stereo partly drawn)	8.09%	–	–
COc1cc2c(cc1O)C1(OC)Cc3ccc4c(c3C1N(C)CC2)OCO4 (stereo not drawn)	-7.99% [at 33.1 µM]	–	–
CCN[C@@H]1C[C@H](N)[C@@H](O[C@H]2OC(CN)=CC[C@H]2N)[C@H](O)[C@H]1O[C@H]1OC[C@](C)(O)[C@H](NC)[C@H]1O	–	–	inactive
CC1CCC2C(C)(C)CC(C)(CO)C2(O)C1C(=O)O (stereo not drawn)	–	inactive	–
C[C@@H]1C[C@H]2[C@@H]3CCC4=CC(=O)C=C[C@]4(C)[C@@]3(F)[C@@H](O)C[C@]2(C)[C@@]1(O)C(=O)COP(=O)(O)O	21.5%	–	–
N#Cc1ccnc(N2C(=O)CC[C@H]2C(=O)N(c2cncc(F)c2)[C@H](C(=O)NC2CC(F)(F)C2)c2ccccc2Cl)c1	-23.6%	–	–
C[C@@]12C[C@]3(O)O[C@H](O1)[C@]1(COC(=O)c4ccccc4)[C@H]3C[C@@]12O[C@@H]1O[C@H](COC(=O)c2ccccc2)[C@@H](O)[C@H](O)[C@H]1O	17.2% [at 33.1 µM]	–	–
